# Test results taken from PubChem BioAssay.
# The source made the active and inactive calls. The rule behind the calls is not given here.
# Target: Pantothenate synthetase (Mycobacterium tuberculosis (strain ATCC 25618 / H37Rv)) (UniProt P9WIL5)
# Assay: Coupled enzyme confirmation of inhibitors against recombinant Mtb PanC (AID 375);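 note: 0% = full reaction with vehicle and 100% = no enzyme background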
# Details: coupled enzyme assay; at 10 µM, hits give high values
# Chain of Pantothenate synthetase (Mycobacterium tuberculosis (strain ATCC 25618 / H37Rv)) (P9WIL5 whole entry, looked up): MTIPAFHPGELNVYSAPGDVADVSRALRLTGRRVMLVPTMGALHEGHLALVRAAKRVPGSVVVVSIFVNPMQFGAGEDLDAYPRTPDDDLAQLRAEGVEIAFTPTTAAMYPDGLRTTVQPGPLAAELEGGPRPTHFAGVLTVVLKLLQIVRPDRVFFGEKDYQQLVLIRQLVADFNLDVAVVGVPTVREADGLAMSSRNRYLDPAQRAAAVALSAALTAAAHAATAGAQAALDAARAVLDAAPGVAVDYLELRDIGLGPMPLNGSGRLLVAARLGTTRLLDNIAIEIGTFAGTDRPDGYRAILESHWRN
row,SMILES,inhibition
1,O=C(CN1C(=O)CSC1=O)Nc1ccc(N2CCOCC2)cc1,7% (inactive)
2,CCOC(=O)c1[nH]c(C)c(C(=O)Nc2ccccc2F)c1C,3% (inactive)
3,CCOC(=O)N1CCC(NC(=O)c2cnn3ccccc23)CC1,0% (inactive)
4,CSC1CCCCC1(O)CSc1nc2c(cc1C#N)CCCC2 (centres undefined),4% (inactive)
5,CNC(=O)CSc1nnc(-c2cc(C)cc(C)c2)o1,7% (inactive)
6,O=C(CCCN1CCC(O)(c2ccc(Cl)cc2)CC1)c1ccc(F)cc1,0% (inactive)
7,C=CCn1c(SCc2cc(=O)n3ccsc3n2)nnc1C1CCCCC1,0% (inactive)
8,Brc1ccc2ncnc(Nc3ccc(N4CCOCC4)cc3)c2c1,0% (inactive)
9,O=C(Nc1ccccc1C(=O)NCC1CCCO1)c1ccco1 (centres undefined),1% (inactive)
10,CN(CCNS(=O)(=O)c1ccc2c(c1)oc(=O)n2C)Cc1ccccc1,0% (inactive)
11,Cc1ccc(C)c(N2CCN(Cc3nnnn3C3CCCCC3)CC2)c1,1% (inactive)
12,O=C(Nc1ccc2c(c1)OCCO2)c1ccco1,5% (inactive)
13,C=CCN1C(=O)/C(=C2\SC(N3CCOCC3)=NC2=O)c2cc(Br)ccc21,0% (inactive)
14,Cn1c(COc2ccc(Cl)cc2)nnc1SCC(=O)NC1CCCCC1,0% (inactive)
15,CCC1(C)Cc2c(sc3nc(SCC(=O)O)[nH]c(=O)c23)CO1 (centres undefined),0% (inactive)
16,COC(=O)c1ccc2c(c1)nc(C)n2CCO,0% (inactive)
17,O=C(CSCc1cccs1)N1CCCC1,3% (inactive)
18,COc1ccc(C(C)N2CC34C=CC(O3)C(C(=O)OCC(C)C)C4C2=O)cc1 (centres undefined),9% (inactive)
19,COC(=O)c1cnc2c(C(F)(F)F)cccc2c1OC,2% (inactive)
20,CC(=O)Nc1ccc(Cl)cc1C(=O)O,2% (inactive)

row,SMILES,inhibition
1,C=CCn1c(-c2ccc(OC)cc2)nc2ccccc21,0% (inactive)
2,CCCN(CCC)CCNC(=O)C(NS(=O)(=O)c1ccc2c(c1)CCC(=O)N2)c1ccccc1 (centres undefined),0% (inactive)
3,Nc1scc(-c2ccncc2)c1Cl,7% (inactive)
4,CN(C)CCOC(C)(c1ccccc1)c1ccccn1 (centres undefined),0% (inactive)
5,CSc1nnc(-c2cnccn2)n1C,0% (inactive)
6,CCN1CCCC1CNCc1ccc(Cl)cc1Cl (centres undefined),0% (inactive)
7,O=C(OCn1nnc2ccccc2c1=O)C1CCN(S(=O)(=O)c2cccs2)CC1,0% (inactive)
8,O=C(CCNC(=O)Cn1ccc2ccccc2c1=O)NCCN1CCc2ccccc2C1,3% (inactive)
9,O=C(NC1(C(=O)NC2CCCCC2)CCCCC1)c1ccc2c(c1)OCO2,3% (inactive)
10,Cc1nn(CC(O)Cn2c3c(c4ccccc42)CCN(C)C3=O)c(C)c1Br (centres undefined),7% (inactive)
11,Cn1c(=O)c2[nH]c(NCC3CCCO3)nc2n(-c2ccccc2)c1=O (centres undefined),0% (inactive)
12,CCc1c(C)nc(N2CCN(Cc3ccccc3)CC2)[nH]c1=O,3% (inactive)
13,Cc1ccc(NC(=O)CN(C)S(=O)(=O)c2cccc3nsnc23)cc1Cl,1% (inactive)
14,COc1cc(-c2noc(-c3ccccc3C(=O)NCc3ccco3)n2)cc(OC)c1OC,9% (inactive)
15,Cc1nc2sc(C(c3cccc(F)c3)N3CCCCC3)c(O)n2n1 (centres undefined),0% (inactive)
16,Cc1ccc(S(=O)(=O)N2CCC(C(=O)N3CCC[C@H]3C(=O)NCc3ccccc3)CC2)cc1,0% (inactive)
17,O=C(c1ccco1)N1CCN(C(=O)C2CCN(S(=O)(=O)c3cccc4nsnc34)CC2)CC1,10% (inactive)
18,Cc1cccc(OCC(=O)N2CCC(N3CCCCCC3)CC2)c1,0% (inactive)
19,COC(=O)c1sc(S(=O)(=O)N2CCN(c3ccccc3)CC2)c(C(=O)OC)c1C,10% (inactive)
